According to PubChem BioAssay (EPA / NIEHS):
Several values for one entry are separate records, joined by “and”; a condition that tells them apart may be missing. Equal entries are not always repeated. Results filed as inconclusive are left out. A structure can be active in one record and inactive in another. Activity calls are given as the source filed them. How the source made its calls, unless noted: active means hit-call score of the fitted dose curve at least 0.9, where 1 is the maximum; inconclusive means response in the unintended direction; inactive means score below 0.9.

What was measured:
[1] = BSK_3C_VCAM1: BioMAP Diversity Plus: 3C Assay for Vascular cell adhesion molecule 1 (VCAM1) Biomarker Activity (AID 2282999; active means hit-call score of the fitted dose curve at least 0.9, where 1 is the maximum; inactive means score below 0.9); settings: BioMAP 3C HUVEC, VCAM1 ELISA, cytokine-stimulated; actives raise or lower the signal
Procedure, shortened: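 Human umbilical vein endothelial cells were dosed with compound for 24 h, after which cell-surface VCAM-1 was quantified by ELISA. Bidirectional curve fitting used DMSO as negative control and activity baseline.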

[2] = BSK_4H_Eotaxin3: BioMAP Diversity Plus: 4H Assay for Eotaxin 3 Biomarker Activity (AID 2283000; active means hit-call score of the fitted dose curve at least 0.9, where 1 is the maximum; inactive means score below 0.9); settings: primary human endothelial cells (HUVEC); actives raise or lower the signal
Procedure, shortened: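 Chemicals were added to human umbilical vein endothelium cultures, and Eotaxin-3 was quantified by ELISA at 24 h. Values were derived by bidirectional fitting with DMSO serving as negative control and activity baseline.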

[3] = biological target: human Peroxisome Proliferator-activated Receptor alpha (PPARa), PPARA (gene 5465) (UniProt Q07869); assay: ATG_PPARa_TRANS: Attagene TRANS-FACTORIAL HepG2 Assay for human Peroxisome Proliferator-activated Receptor alpha (PPARa) (AID 2283001);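 on AC50: potency for gain of reporter signal over DMSO so agonist or activator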
Procedure, shortened: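 Gain-of-signal endpoint: reporter mRNA induction relative to DMSO, detected by fluorescent RT-PCR and capillary electrophoresis. HepG2 cells transiently carried GAL4-UAS-driven reporter units plus NR-Gal4 fusion; exposure lasted 24 h.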

[4] = biological target: human Peroxisome Proliferator-activated Receptor delta (PPARd), PPARD (gene 5467) (UniProt Q03181); assay: ATG_PPARd_TRANS: Attagene TRANS-FACTORIAL HepG2 Assay for human Peroxisome Proliferator-activated Receptor delta (PPARd) (AID 2283002)
Procedure, shortened: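 Measured quantity: GAL4-UAS reporter transcript induction in HepG2 after 24 h chemical dosing, with NR-Gal4 chimeras supplied by transient transfection. Detection by RT-PCR and capillary electrophoresis; upward fit against DMSO.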

[5] = biological target: human Retinoic Acid Receptor beta (RARb), RARB (gene 5915) (UniProt P10826); assay: ATG_RARb_TRANS: Attagene TRANS-FACTORIAL HepG2 Assay for human Retinoic Acid Receptor beta (AID 2283004)
Procedure, shortened: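 Transient transfection of HepG2 with multiple reporter units → chemical dosing, 24 h → total RNA isolation → RT with oligo(dT) → reporter-specific PCR, 6-FAM primer extension, HpaI digest → capillary electrophoresis. Positive direction vs DMSO control.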

[6] = biological target: Retinoic acid receptor alpha (Homo sapiens) (UniProt P10276); assay: ATG_RARa_TRANS: Attagene TRANS-FACTORIAL HepG2 Assay for human Retinoic Acid Receptor alpha (RARa) (AID 2283005);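 on AC50: potency for increased reporter signal meaning RARa activation over DMSO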
Procedure, shortened: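 HepG2 cells transiently transfected with multiple reporter units expressing chimeric RARα-GAL4 fusion, with GAL4-UAS-driven reporters. After 24 h compound exposure, reporter mRNA induction quantified by RT-PCR and capillary electrophoresis with fluorescent labeling; gain-of-signal fitted relative to DMSO control.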

[7] = BSK_3C_Proliferation: Cell Proliferation Assessment in the BioMAP Diversity Plus: 3C Assay (AID 2283006; active means hit-call score of the fitted dose curve at least 0.9, where 1 is the maximum; inactive means score below 0.9;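 on AC50: potency may reflect either rise or fall in cell number versus DMSO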); settings: primary human endothelial cells (HUVEC)
Procedure, shortened: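 Read-out is total protein by SRB absorbance at 560 nm, taken as a proxy for relative cell number. Primary human umbilical vein endothelium cultured below confluence was dosed for 48 h, TCA-fixed and SRB-stained; curves were fitted bidirectionally versus DMSO.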

[8] = biological target: Nuclear receptor subfamily 1 group I member 2 (Homo sapiens) (UniProt O75469); assay: ATG_PXR_TRANS: Attagene TRANS-FACTORIAL HepG2 Assay for human Pregnane X Receptor (PXR) (AID 2283008)
Procedure, shortened: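 Read-out is fluorescence of labelled reporter cDNA fragments separated by capillary electrophoresis after RT-PCR and HpaI digestion. Source: HepG2 cells carrying PXR-GAL4/UAS reporter constructs, treated 24 h; activity fitted upward relative to DMSO.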

[9] = biological target: human Retinoic Acid Receptor gamma (RARg), RARG (gene 5916) (UniProt P13631); assay: ATG_RARg_TRANS: Attagene TRANS-FACTORIAL HepG2 Assay for human Retinoic Acid Receptor gamma (RARg) (AID 2283009)
Procedure, shortened: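 Transient transfection of HepG2 with multi-reporter constructs, then 24 h chemical treatment. Total RNA isolated, reverse-transcribed, PCR-amplified, fluorescently labelled and resolved by capillary electrophoresis; activity scored as mRNA induction versus DMSO.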

[10] = biological target: human RAR-related Orphan Receptor gamma (RORg), RORC (gene 6097) (UniProt P51449); assay: ATG_RORg_TRANS: Attagene TRANS-FACTORIAL HepG2 Assay for human RAR-related Orphan Receptor gamma (RORg) (AID 2283011)
Procedure, shortened: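 First, HepG2 liver cells were transfected with GAL4-UAS-driven reporter constructs and the RORg-Gal4 fusion. Next, they were treated with chemical for 24 h. Finally, reporter mRNA was quantified by RT-PCR and capillary electrophoresis, with upward activity fitted against DMSO.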

[11] = biological target: Retinoic acid receptor RXR-alpha (Homo sapiens) (UniProt P19793); assay: ATG_RXRa_TRANS: Attagene TRANS-FACTORIAL HepG2 Assay for human Retinoid X Receptor alpha (RXRa) (AID 2283012)
Procedure, shortened: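 Transient transfection of human HepG2 with multiple GAL4-UAS reporter constructs; 24 h compound exposure; total RNA isolated, reverse-transcribed, PCR-amplified, 6-FAM labelled, HpaI-cut, resolved by capillary electrophoresis. Positive-direction fit versus DMSO.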

[12] = biological target: human Retinoid X Receptor beta (RXRb), RXRB (gene 6257) (UniProt P28702); assay: ATG_RXRb_TRANS: Attagene TRANS-FACTORIAL HepG2 Assay for human Retinoid X Receptor beta (RXRb) (AID 2283013)
Procedure, shortened: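 Transfect HepG2 with GAL4-UAS multi-reporter constructs (chimeric NR-Gal4, TRANS format); dose compound 24 h; isolate RNA, RT-PCR, FAM primer extension, HpaI digest; quantify by capillary electrophoresis; positive direction vs DMSO.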

[13] = read-out: E-selectin (Homo sapiens) (UniProt P16581); assay: BSK_3C_Eselectin: BioMAP Diversity Plus: 3C Assay for Eselectin Biomarker Activity (AID 2283015; active means hit-call score of the fitted dose curve at least 0.9, where 1 is the maximum; inactive means score below 0.9); settings: primary human endothelial cells (HUVEC); actives raise or lower the signal
Procedure, shortened: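 ELISA read-out of E-selectin on endothelial monolayers after 24 h chemical treatment. Human umbilical vein primary cells served as the system, with DMSO defining baseline activity for bidirectional fitting.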

[14] = read-out: Interleukin-1 alpha (IL1a), IL1A (gene 3552); assay: BSK_BE3C_IL1a: BioMAP Diversity Plus: BE3C Assay for Interleukin-1 alpha (IL1a) Biomarker Activity (AID 2283016; active means hit-call score of the fitted dose curve at least 0.9, where 1 is the maximum; inactive means score below 0.9); settings: primary human bronchial epithelial cells; actives raise or lower the signal
Procedure, shortened: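 BE3C primary human bronchial epithelium; cpd 24 h; IL-1a by ELISA; bidirectional fit vs DMSO; parallel SRB (0.1% SRB, 10% TCA fix, 560 nm) for cytotoxicity.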

[15] = read-out: Monocyte Chemoattractant Protein-1 (MCP1), CCL2 (gene 6347); assay: BSK_3C_MCP1: BioMAP Diversity Plus: 3C Assay for Monocyte Chemoattractant Protein-1 (MCP1) Biomarker Activity (AID 2283017; active means hit-call score of the fitted dose curve at least 0.9, where 1 is the maximum; inactive means score below 0.9); settings: primary human endothelial cells (HUVEC); actives raise or lower the signal
Procedure, shortened: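 ELISA read-out of MCP-1 from human umbilical vein endothelial cell cultures harvested 24 h post-dosing. Gain or loss of signal was fitted relative to DMSO.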

[16] = read-out: Monocyte Chemoattractant Protein-1 (MCP1), CCL2 (gene 6347); assay: BSK_4H_MCP1: BioMAP Diversity Plus: 4H Assay for Monocyte Chemoattractant Protein-1 (MCP1) Biomarker Activity (AID 2283018; active means hit-call score of the fitted dose curve at least 0.9, where 1 is the maximum; inactive means score below 0.9); settings: primary human endothelial cells (HUVEC); actives raise or lower the signal
Procedure, shortened: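 ELISA read-out of MCP-1 from human vascular endothelial primary cells taken at 24 hours after compound exposure. Activity was fitted in both directions relative to DMSO, which served as negative control.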

[17] = read-out: Human Leukocyte Antigen - DR isotype (HLADR), HLA-DRA (gene 3122); assay: BSK_3C_HLADR: BioMAP Diversity Plus: 3C Assay for Human Leukocyte Antigen - DR isotype (HLADR) Biomarker Activity (AID 2283019; active means hit-call score of the fitted dose curve at least 0.9, where 1 is the maximum; inactive means score below 0.9); settings: primary human endothelial cells (HUVEC); actives raise or lower the signal
Procedure, shortened: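 ELISA readout of surface HLA-DR on human umbilical vein endothelium, taken 24 h after chemical treatment. Gain- and loss-of-signal were both fitted relative to DMSO.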

[18] = read-out: Intercellular Adhesion Molecule 1 (ICAM1), ICAM1 (gene 3383); assay: BSK_3C_ICAM1: BioMAP Diversity Plus: 3C Assay for Intercellular Adhesion Molecule 1 (ICAM1) Biomarker Activity (AID 2283003; active means hit-call score of the fitted dose curve at least 0.9, where 1 is the maximum; inactive means score below 0.9); settings: primary human endothelial cells (HUVEC); actives raise or lower the signal
Procedure, shortened: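 ICAM-1 levels measured by ELISA after HUVEC cultures in the 3C system had been dosed for 24 h. Gain or loss of signal relative to DMSO was fitted in both directions.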

[19] = biological target: Peroxisome proliferator-activated receptor gamma (Homo sapiens) (UniProt P37231); assay: ATG_PPARg_TRANS: Attagene TRANS-FACTORIAL HepG2 Assay for human Peroxisome Proliferator-activated Receptor-gamma (PPARg) (AID 2283007)
Procedure, shortened: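 After 24 h of chemical exposure, transfected HepG2 cells carrying PPARγ-Gal4 chimera reporter constructs are lysed for RNA. Reporter transcripts are measured by RT-PCR and capillary electrophoresis with fluorescent labelling, and gain of signal is fitted versus DMSO.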

[20] = biological target: human RAR-related Orphan Receptor beta (RORb), RORB (gene 6096) (UniProt Q92753); assay: ATG_RORb_TRANS: Attagene TRANS-FACTORIAL HepG2 Assay for human RAR-related Orphan Receptor beta (RORb) (AID 2283010)
Procedure, shortened: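 Readout is reporter-gene mRNA induction, detected as fluorescence after RT-PCR and capillary electrophoresis, fitted for gain of signal against DMSO controls. Transiently transfected HepG2 liver cells carrying GAL4-UAS reporter constructs were treated for 24 hours.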

Measured: AC50

human Retinoid X Receptor beta (RXRb), RXRB (gene 6257), sequence (P28702 whole entry, looked up, the tested form may be a part): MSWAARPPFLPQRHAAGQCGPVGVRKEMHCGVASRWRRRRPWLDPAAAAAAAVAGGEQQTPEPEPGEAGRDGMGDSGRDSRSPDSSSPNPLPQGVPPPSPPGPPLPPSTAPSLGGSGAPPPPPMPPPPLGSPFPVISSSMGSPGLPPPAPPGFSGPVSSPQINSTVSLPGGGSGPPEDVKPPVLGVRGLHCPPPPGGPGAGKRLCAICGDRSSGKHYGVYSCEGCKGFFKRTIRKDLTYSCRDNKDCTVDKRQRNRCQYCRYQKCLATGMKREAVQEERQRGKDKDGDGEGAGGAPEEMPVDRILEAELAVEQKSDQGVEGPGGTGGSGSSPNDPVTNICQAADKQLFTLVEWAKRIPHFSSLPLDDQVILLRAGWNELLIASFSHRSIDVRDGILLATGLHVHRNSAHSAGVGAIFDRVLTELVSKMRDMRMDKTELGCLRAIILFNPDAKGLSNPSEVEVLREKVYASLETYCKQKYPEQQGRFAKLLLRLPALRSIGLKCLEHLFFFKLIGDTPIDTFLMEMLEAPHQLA
human Retinoic Acid Receptor gamma (RARg), RARG (gene 5916), sequence (P13631 whole entry, looked up): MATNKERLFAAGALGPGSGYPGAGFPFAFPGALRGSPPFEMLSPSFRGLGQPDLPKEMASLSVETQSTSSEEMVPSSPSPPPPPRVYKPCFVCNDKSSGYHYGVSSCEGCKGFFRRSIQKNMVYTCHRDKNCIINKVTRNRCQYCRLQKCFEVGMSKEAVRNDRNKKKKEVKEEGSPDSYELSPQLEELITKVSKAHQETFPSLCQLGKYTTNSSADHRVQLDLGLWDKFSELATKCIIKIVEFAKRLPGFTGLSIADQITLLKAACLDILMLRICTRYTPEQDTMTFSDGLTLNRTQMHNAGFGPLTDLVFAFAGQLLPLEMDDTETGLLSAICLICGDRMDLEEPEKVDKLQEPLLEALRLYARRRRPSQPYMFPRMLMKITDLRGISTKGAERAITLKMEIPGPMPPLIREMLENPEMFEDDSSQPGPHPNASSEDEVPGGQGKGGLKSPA
human Peroxisome Proliferator-activated Receptor delta (PPARd), PPARD (gene 5467), sequence (Q03181 whole entry, looked up, the tested form may be a part): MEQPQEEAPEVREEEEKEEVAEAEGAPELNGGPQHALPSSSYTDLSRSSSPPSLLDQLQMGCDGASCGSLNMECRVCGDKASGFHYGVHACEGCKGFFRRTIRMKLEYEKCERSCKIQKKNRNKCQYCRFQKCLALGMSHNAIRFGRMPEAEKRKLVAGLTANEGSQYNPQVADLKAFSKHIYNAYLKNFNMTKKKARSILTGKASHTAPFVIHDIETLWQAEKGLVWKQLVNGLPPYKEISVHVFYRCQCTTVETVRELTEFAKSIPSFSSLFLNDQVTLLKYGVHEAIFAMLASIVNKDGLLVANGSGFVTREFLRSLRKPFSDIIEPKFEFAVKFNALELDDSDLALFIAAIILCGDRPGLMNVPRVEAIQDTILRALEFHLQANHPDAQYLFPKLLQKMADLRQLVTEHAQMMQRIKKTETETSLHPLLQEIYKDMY
Retinoic acid receptor RXR-alpha (Homo sapiens), sequence (P19793 whole entry, looked up, the tested form may be a part): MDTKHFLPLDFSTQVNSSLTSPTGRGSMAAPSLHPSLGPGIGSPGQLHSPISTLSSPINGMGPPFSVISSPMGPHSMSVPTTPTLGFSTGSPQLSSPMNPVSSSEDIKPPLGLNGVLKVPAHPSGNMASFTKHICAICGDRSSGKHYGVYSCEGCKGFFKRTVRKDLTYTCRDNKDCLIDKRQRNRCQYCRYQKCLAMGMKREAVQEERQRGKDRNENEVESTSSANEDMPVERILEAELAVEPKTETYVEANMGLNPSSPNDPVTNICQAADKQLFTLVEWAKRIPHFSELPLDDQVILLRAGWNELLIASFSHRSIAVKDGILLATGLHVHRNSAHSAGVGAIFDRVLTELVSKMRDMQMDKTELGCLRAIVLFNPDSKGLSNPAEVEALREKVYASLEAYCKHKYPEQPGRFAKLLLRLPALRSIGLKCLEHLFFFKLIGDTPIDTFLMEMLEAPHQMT
Peroxisome proliferator-activated receptor gamma (Homo sapiens), sequence (P37231 whole entry, looked up, the tested form may be a part): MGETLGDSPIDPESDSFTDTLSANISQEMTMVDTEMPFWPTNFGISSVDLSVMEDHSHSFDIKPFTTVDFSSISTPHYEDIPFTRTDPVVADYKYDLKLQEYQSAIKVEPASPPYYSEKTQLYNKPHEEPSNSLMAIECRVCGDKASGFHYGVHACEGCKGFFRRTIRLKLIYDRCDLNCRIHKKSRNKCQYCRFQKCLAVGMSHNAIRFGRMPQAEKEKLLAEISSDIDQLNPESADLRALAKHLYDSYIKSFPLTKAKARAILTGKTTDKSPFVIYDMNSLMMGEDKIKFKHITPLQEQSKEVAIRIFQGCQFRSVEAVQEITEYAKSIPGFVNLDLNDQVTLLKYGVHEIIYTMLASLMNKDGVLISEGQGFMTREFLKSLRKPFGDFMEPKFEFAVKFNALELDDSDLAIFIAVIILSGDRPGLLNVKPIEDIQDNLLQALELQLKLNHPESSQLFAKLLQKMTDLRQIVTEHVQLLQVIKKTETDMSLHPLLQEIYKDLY
human Retinoic Acid Receptor beta (RARb), RARB (gene 5915), sequence (P10826 whole entry, looked up): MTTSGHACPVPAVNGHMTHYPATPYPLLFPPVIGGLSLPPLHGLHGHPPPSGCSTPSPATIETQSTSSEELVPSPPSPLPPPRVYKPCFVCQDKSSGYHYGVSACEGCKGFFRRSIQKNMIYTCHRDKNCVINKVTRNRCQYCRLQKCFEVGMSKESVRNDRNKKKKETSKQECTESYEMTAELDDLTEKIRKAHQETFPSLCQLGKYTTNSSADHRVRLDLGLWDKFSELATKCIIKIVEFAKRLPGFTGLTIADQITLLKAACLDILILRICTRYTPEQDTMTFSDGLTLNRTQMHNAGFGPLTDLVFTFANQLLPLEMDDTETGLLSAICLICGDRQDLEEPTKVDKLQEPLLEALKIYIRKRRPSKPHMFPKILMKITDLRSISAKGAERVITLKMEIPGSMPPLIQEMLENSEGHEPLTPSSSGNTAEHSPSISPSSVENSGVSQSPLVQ
Nuclear receptor subfamily 1 group I member 2 (Homo sapiens), sequence (O75469 whole entry, looked up, the tested form may be a part): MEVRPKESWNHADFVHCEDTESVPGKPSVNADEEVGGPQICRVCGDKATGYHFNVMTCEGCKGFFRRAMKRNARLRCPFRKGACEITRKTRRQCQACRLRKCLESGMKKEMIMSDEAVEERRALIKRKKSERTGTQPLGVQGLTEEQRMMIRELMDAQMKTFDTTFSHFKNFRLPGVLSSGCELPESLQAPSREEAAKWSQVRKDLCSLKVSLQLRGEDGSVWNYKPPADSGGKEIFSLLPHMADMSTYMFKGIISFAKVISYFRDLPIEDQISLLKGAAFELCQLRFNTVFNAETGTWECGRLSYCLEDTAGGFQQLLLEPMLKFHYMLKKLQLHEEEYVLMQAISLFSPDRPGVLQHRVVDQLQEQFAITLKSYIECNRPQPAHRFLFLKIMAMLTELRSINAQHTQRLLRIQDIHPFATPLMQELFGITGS
Retinoic acid receptor alpha (Homo sapiens), sequence (P10276 whole entry, looked up, the tested form may be a part): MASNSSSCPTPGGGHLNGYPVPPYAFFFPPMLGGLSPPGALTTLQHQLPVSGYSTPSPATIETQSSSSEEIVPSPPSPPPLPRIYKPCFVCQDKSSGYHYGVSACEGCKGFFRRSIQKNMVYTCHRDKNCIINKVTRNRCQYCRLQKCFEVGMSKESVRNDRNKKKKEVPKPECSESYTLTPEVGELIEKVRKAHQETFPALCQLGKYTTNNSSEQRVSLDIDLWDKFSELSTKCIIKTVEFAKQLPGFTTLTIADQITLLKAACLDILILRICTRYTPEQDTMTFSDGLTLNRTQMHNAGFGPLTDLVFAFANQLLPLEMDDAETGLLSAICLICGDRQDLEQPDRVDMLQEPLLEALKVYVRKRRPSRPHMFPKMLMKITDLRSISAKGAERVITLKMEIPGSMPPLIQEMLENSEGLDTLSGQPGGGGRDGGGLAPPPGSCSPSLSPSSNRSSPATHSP
human Peroxisome Proliferator-activated Receptor alpha (PPARa), PPARA (gene 5465), sequence (Q07869 whole entry, looked up, the tested form may be a part): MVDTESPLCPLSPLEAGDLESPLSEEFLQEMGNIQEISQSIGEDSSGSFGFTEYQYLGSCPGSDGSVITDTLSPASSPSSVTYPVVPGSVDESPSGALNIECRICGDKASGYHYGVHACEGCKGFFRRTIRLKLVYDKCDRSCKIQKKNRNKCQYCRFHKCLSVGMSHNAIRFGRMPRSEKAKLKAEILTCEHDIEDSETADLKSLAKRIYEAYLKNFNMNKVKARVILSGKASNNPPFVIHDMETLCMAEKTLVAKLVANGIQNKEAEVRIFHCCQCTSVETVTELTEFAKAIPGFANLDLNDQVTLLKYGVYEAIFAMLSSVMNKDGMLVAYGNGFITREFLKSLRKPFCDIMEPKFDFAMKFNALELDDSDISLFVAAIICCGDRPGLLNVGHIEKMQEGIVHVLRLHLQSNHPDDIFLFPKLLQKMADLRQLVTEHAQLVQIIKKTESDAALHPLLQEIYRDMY
human RAR-related Orphan Receptor gamma (RORg), RORC (gene 6097), sequence (P51449 whole entry, looked up, the tested form may be a part): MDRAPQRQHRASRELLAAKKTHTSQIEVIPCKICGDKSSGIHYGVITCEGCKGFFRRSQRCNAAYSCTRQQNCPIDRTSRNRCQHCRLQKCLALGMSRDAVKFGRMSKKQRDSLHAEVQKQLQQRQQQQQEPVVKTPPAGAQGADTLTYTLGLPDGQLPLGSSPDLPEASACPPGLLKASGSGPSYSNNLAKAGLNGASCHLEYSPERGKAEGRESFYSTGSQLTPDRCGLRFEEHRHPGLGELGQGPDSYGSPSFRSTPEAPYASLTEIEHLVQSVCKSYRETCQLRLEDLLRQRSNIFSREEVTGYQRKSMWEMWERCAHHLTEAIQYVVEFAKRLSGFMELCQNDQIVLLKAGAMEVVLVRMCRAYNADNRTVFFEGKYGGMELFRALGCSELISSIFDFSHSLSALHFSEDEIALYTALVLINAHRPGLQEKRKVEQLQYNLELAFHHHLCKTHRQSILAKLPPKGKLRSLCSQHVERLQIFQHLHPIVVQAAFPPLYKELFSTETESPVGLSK

CCCC1COC(Cn2cncn2)(c2ccc(Cl)cc2Cl)O1 (centres undefined)
active: [6] 23 µM
inactive: [1] | [2] | [3] | [4] | [5] | [6] | [7] | [8] | [9] | [10] | [11] | [12] | [13] | [14] | [15] | [16] | [17]

CCNc1nc(Cl)nc(NC(C)C)n1
active: [8] 24.7 µM and 26.1 µM and 28.1 µM
inactive: [1] | [2] | [3] | [4] | [18] | [7] | [8] | [10] | [11] | [12] | [13] | [14] | [15] | [16] | [17]

CCOC(=O)C(Cl)Cc1cc(-n2nc(C)n(C(F)F)c2=O)c(F)cc1Cl (centres undefined)
active: [19] 50 µM | [17] 9.55 µM
not listed: [4] | [6] | [9] | [18] | [20]
inactive: all other assays above

COC(=O)C=C(C)OP(=O)(OC)OC
not listed: [3] | [9] | [18]
inactive: all other assays above

N#Cc1cc(Br)c(O)c(Br)c1
active: [3] 15.9 µM | [7] 15.8 µM | [16] 14.3 µM | [17] 28 µM
inactive: [1] | [2] | [8] | [11] | [12] | [13] | [14] | [15]

C#CCOS(=O)OC1CCCCC1Oc1ccc(C(C)(C)C)cc1 (centres undefined)
active: [1] 12.8 µM | [2] 27.7 µM | [7] 9.9 µM | [13] 1.13 µM | [14] 30.3 µM | [15] 10.9 µM | [16] 10.1 µM | [17] 6.28 µM
inactive: [4] | [18] | [8] | [9] | [20] | [10] | [11]

CCCCC(CC)COC(=O)c1ccccc1C(=O)OCC(CC)CCCC (centres undefined)
active: [7] 12.7 µM | [19] 39 µM | [8] 32.9 µM | [16] 14 µM | [17] 15.5 µM
not listed: [4] | [5] | [18] | [20]
inactive: all other assays above
